The record followed here is PubChem BioAssay (NCATS).

Results filed as inconclusive are left out. A call without a number means that no potency is given here. Activity calls are given as the source filed them. Calls come from the whole dose curve; as a rule, active = well fitted curve in the direction sought with a large enough effect; inconclusive = small, poorly fitted or top-dose-only effect, or another doubt; inactive = no such curve, though single readings can be large; an effect the other way counts as inactive or inconclusive.

Assay [1] addresses Aldehyde dehydrogenase, mitochondrial (Homo sapiens) (UniProt P05091). As to the kind of experiment: qHTS for Inhibitors of the Aldehyde Dehydrogenase Family (ALDH2) Primary screen (AID 2061308). Note: nearly all actives have a fitted effect of over 55% in size. The settings on record: ALDH2 enzyme inhibition qHTS, 1536-well; series mostly up to 56 µM. In general terms: Quantitative high-throughput screening tests each substance at several concentrations.

Assay [2] concerns the target Retinaldehyde dehydrogenase 3 (Homo sapiens) (UniProt P47895). Nature of the assay: qHTS for Inhibitors of the Aldehyde Dehydrogenase Family (ALDH1A3) Primary screen (AID 2061315). The settings on record: ALDH inhibition qHTS; series mostly up to 56 µM.

With `CC(=O)Nc1sc2c(c1-c1cccc3c1sc1ccccc13)CCNC2`, the Potency result in assay [1] and in assay [2] was “inactive” in each case.

Take `Cc1ccc([S+](=O)([O-])n2cc(-c3ccc(-c4ccccc4)cc3)c3ccccc32)cc1`: the Potency entry in assay [1] and in assay [2] was “inactive” each time.

With `CNc1oc(-c2ccccc2-c2ccccc2)nc1C#N`, the Potency entry in assay [1] and in assay [2] was “inactive” in each case.

On to `COC(=O)Nc1sc2c(c1C(N)=O)CCCC2`, for which the Potency entry in assay [1] and in assay [2] was “inactive” each time.

With `CC(=O)c1cccc(-c2ccc(-c3nc4ccccc4c(=O)[nH]3)o2)c1`, the Potency result in assay [1] and in assay [2] was “inactive” in each case.

Take `C#CCOc1cc(C2=Nn3c(nnc3-c3ccc(OCC(C)=O)cc3)SC2)ccc1OC`: the Potency entry in assay [1] and in assay [2] was “inactive” throughout.

With `O=C1CCc2cc(S(=O)(=O)Nc3ccncc3)ccc2N1`, the Potency entry in assay [1] and in assay [2] was “inactive” each time.

For the compound `Cc1cnc(-c2ccccc2C(C)C)nc1NCc1ccc(-c2cccnc2)cc1`, the Potency entry in assay [1] and in assay [2] was “inactive” in each case.

Consider `COc1ccc(C(=O)Nc2nc(-c3ccccc3)cs2)c(OC)c1`, for which the Potency entry in assay [1] and in assay [2] was “inactive” each time.

For `O=C(O)c1cccc(-c2cccc(-c3nn4c(=O)cc(N5CCNCC5)nc4s3)c2)c1`, the Potency entry in assay [1] and in assay [2] was “inactive” throughout.

As to `O=C(OCC#CCSc1nnc(-c2ccc3ccccc3c2)o1)c1cccc(F)c1`, the Potency entry in assay [1] and in assay [2] was “inactive” in each case.

As for `Cc1nc(NC2CCCCC2)c2nc(-c3ccccc3)n(CCN3CCCC3)c2n1`, the Potency result in assay [1] and in assay [2] was “inactive” each time.

In the case of `CCCn1c(-c2ccc(F)cc2)nc2c(NCCN3CCOCC3)nc(C)nc21`, the Potency entry in assay [1] and in assay [2] was “inactive” throughout.

`COc1cccc(Nc2nn3c(=O)c4ccccc4nc3s2)c1`: the Potency result in assay [1] and in assay [2] was “inactive” throughout.

For `C=C1C(=O)O[C@@H]2/C=C(\CO)CC/C=C(/C=O)C[C@@H](O)[C@@H]12`, the Potency entry in assay [1] and in assay [2] was “inactive” throughout.
